Where “and” joins values, the source holds several entries; their conditions need not be identical. Equal entries are not always repeated. Screen size: about 6,400 compounds; about 610 (9.5%) were called active. Cut-off read from the data, not from the text of the source: active = activity change below about -70%; inconclusive = no clear call, values can overlap the other calls; inactive = above that. Only a selection was taken, and actives are over-represented in it overall. Some structures have more than one record in an assay (separate samples or runs), and their calls can disagree.
Assay: Toxoplasma gondii ME49Luc growth in HeLa cells, luciferase, no IFN-y, primary screen (AID 1259421)
Details: T. gondii ME49Luc in HeLa, 72 h, stronger effect = lower value, concentration not given here

Structure (SMILES) | activity change, negative = inhibition
O=C(/C=C/c1ccc(O)c(O)c1)O[C@@H]1C[C@](OC(=O)/C=C/c2ccc(O)c(O)c2)(C(=O)O)C[C@@H](O)[C@H]1O | 2.12% (inactive)
O=C(O)C1(Cc2cccc(Nc3nccs3)n2)CCC(Oc2cccc(Cl)c2F)CC1 (centres undefined) | -34% (inactive)
Nc1ccc(-c2cccc3c(=O)cc(N4CCOCC4)oc23)cc1 | 3.1% (inactive) and -4.84% (inactive)
O=C(CCCCCCNC(=O)c1cnc(N(c2ccccc2)c2ccccc2)nc1)NO | -10.9% (inactive)
CC(=O)C1C(=O)[C@@H]2[C@H]3c4c[nH]c5cccc(c45)C[C@H]3C(C)(C)N2C1=O (some centres undefined) | -78.3% (active) and -0.858% (inactive)
COc1ccc(C(=O)NCc2ccc(OCCN(C)C)cc2)cc1OC | -2.71% (inactive)
O=C(Nc1cccc(Cl)c1)Nc1ncc(CCNc2ncnc3ccsc23)s1 | -92.1% (active)
CN(C)[C@@H](CCOc1cccc2ccccc12)c1ccccc1 | 16.9% (inactive)
CCCCCCCCCCCCCCCCCCCCCC(=O)O | -1.78% (inactive)
N#C/C(=C1/SCC(c2ccccc2Cl)S1)n1ccnc1 (centres undefined) | 12.5% (inactive)
Cc1ccc2c(Cl)cc(Cl)c(O)c2n1 | -84% (active)
CN1CC[C@H](c2c(O)cc(O)c3c(=O)cc(-c4ccccc4Cl)oc23)[C@H](O)C1 | -83.7% (active)
C[C@]12CCc3occc3C1CC[C@@]13C[C@@H](CCC12)[C@@](O)(CO)C3 (some centres undefined) | -13.6% (inactive)
NC(N)=NCCNS(=O)(=O)c1cccc2cnccc12 | 0.419% (inactive) and 15.9% (inactive)
NS(=O)(=O)c1ccc(N=Cc2c(O)[nH]c3ccccc23)cc1 | 13.4% (inactive)
C#C[C@]1(O)CC[C@H]2[C@@H]3CCC4=CCCC[C@@H]4[C@H]3C(=C)C[C@@]21CC | 35.3% (inactive)
CCc1c2c(nc3ccc(O)cc13)-c1cc3c(c(=O)n1C2)COC(=O)[C@]3(O)CC | -93.3% (active)
C[N+]1(C)C2CC(OC(=O)[C@@H](CO)c3ccccc3)CC1C1OC12 (some centres undefined) | 4.33% (inactive) and 10.7% (inactive)
CO/N=C(/C(=O)N[C@@H]1C(=O)N2C(C(=O)O)=C(C[n+]3cccc4c3CCC4)CS[C@H]12)c1csc(N)n1 | 14.5% (inactive)
Cn1[nH]c(=O)c(=O)[nH]c1=S | 14.6% (inactive)
CCCCCCCCCCC(CO)CCCCCCCC (centres undefined) | 7.89% (inactive)
CC(C)(C)NCC(O)COc1cccc2c1CCCC2=O (centres undefined) | 12.5% (inactive) and -6.73% (inactive)
C[C@@H]1O[C@@H](OC[C@H]2OC(Oc3c(-c4ccc(O)c(O)c4)oc4cc(O)cc(O)c4c3=O)[C@H](O)[C@@H](O)[C@@H]2O)[C@H](O)[C@H](O)[C@H]1O (some centres undefined) | 0.376% (inactive)
O=c1cc(-c2ccccc2)oc2c(O)c(O)ccc12 | -85.8% (active)
C/C=C/C(=O)N(CC)c1ccccc1C | 14.6% (inactive) and 5.26% (inactive)

Structure (SMILES) | activity change, negative = inhibition
Clc1ccccc1C(c1ccccc1)(c1ccccc1)n1ccnc1 | -38.2% (inactive) and -91% (active)
COC(=O)Nc1nc2ccc(C(=O)C3CC3)cc2[nH]1 | -35.4% (inactive)
CCCC[P+](CCCC)(CCCC)Cc1ccc(NC(=O)[C@H](Cc2ccc3ccccc3c2)NC(=NC2CCCCC2)NC2CCCCC2)cc1 | 27% (inactive)
COc1cc2c(cc1-c1c(C)noc1C)ncc1[nH]c(=O)n([C@H](C)c3ccccn3)c12 | -91.9% (active)
N[C@@]1(C(=O)O)CS(=O)(=O)[C@H]2[C@H](C(=O)O)[C@H]21 | 8.77% (inactive)
Cc1cccc(Nc2nc(-c3ccncc3)cs2)c1 | 107% (inactive)
CC(C)(O)CC[C@@H](O)[C@](C)(O)C1CC[C@@]2(O)C3=CC(=O)C4C[C@@H](O)[C@@H](O)C[C@]4(C)C3CC[C@]12C (some centres undefined) | 12.6% (inactive)
CCCCC(F)(F)C(=O)CC[C@H]1[C@H](O)CC(=O)[C@@H]1CCCCCCC(=O)O | 34.9% (inactive) and 7.68% (inactive)
CCCCCCCCCCCCCC[C@@H](O)[C@@H](O)[C@@H](N)CO | 24.8% (inactive)
COc1cc2c(cc1O)CC[C@@H]1[C@@H]2CC[C@]2(C)[C@@H](O)CC[C@@H]12 | -44.5% (inactive)
CN1CCN(CCCCN2C(=O)CN(/N=C/c3ccc(-c4ccc(Cl)cc4)o3)C2=O)CC1 | 16.2% (inactive)
O=C(NCCc1ccc(O)c(O)c1)C12CC3CC(CC(C3)C1)C2 | 1.2% (inactive)
C#C[C@]1(O)CC[C@H]2[C@@H]3CCc4cc(OC)ccc4[C@H]3CC[C@@]21C | 9.24% (inactive)
Cc1cc(-c2ccc(CC(=O)Nc3ccc(-c4cccnc4)cc3)cc2)ccn1 | 6.98% (inactive)
c1ccc(-c2cc3ccccc3[nH]2)cc1 | 106% (inactive)
C[N@+]12CCCC[C@@H]1CCC(=C(c1cccs1)c1cccs1)C2 | 13.6% (inactive)
CC(C)Cc1ccc([C@@H](C)C(=O)NS(C)(=O)=O)cc1 | 0.904% (inactive)
CCOc1ccc(Nc2nc(-c3c(C)nc4ccccn34)cs2)cc1 | -74% (active)
CC(=O)N[C@@H](CSC/C=C(\C)CC/C=C(\C)CCC=C(C)C)C(=O)O | 7.49% (inactive)
CCN(CCO)CCCOc1ccc2c(Nc3cc(CC(=O)Nc4cccc(F)c4)[nH]n3)ncnc2c1 | 18.9% (inactive)
CC(C)Nc1nc2cc(Cl)c(Cl)cc2n1[C@H]1O[C@@H](CO)[C@H](O)[C@@H]1O | -13.6% (inactive)
C#C[C@]1(O)CC[C@H]2[C@@H]3CCC4=CC(=O)CC[C@@H]4[C@H]3CC[C@@]21CC | -67.7% (inactive)
CCNC(=O)c1noc(-c2cc(C(C)C)c(O)cc2O)c1-c1ccc(CN2CCOCC2)cc1 | -87.9% (active)
CN(CCc1ccc(Cl)c(Cl)c1)CCN1CCCC1 | 14.6% (inactive)
C=C[C@]1(C)C[C@@H](OC(=O)CSC(C)(C)CNC(=O)[C@H](N)C(C)C)[C@@]2(C)[C@H](C)CC[C@]3(CCC(=O)[C@H]32)[C@@H](C)[C@@H]1O | -20.2% (inactive)

Structure (SMILES) | activity change, negative = inhibition
C#CC1(OCC(O)CN2CCN(c3ccccc3OC)CC2)CCCCC1 (centres undefined) | 9.69% (inactive)
O=c1cc(-c2ccc(O)cc2)oc2cc(O)ccc12 | 22.2% (inactive)
Cc1c(O)c(=O)n(-c2ccccc2)n1C | -80.6% (active) and 1.34% (inactive)
Cc1ccc2c(c1)C(=O)[C@]1(O)CCN(c3ccccc3)C1=N2 | 7.51% (inactive)
CC(COc1ccccc1)NC(C)[C@H](O)c1ccc(O)cc1 (some centres undefined) | 7.25% (inactive) and 9.37% (inactive)
Cc1occc(=O)c1CC=O | 1.36% (inactive)
CCOC(=O)[C@H](CCc1ccccc1)N[C@H]1CCCN2CCC[C@H](C(=O)O)N2C1=O | -4.74% (inactive)
O[n+]1ccccc1[S-].O[n+]1ccccc1[S-].[Zn+2] | -66.7% (inactive)
COc1ccc2cc1Oc1ccc(cc1)C[C@H]1c3c(cc4c(c3Oc3cc5c(cc3OC)CCN(C)[C@@H]5C2)OCO4)CCN1C | 12.1% (inactive) and -4.88% (inactive)
NC(=O)CCCCn1ccc(NC(N)=NCC(F)(F)F)n1 | 4.57% (inactive) and 3.01% (inactive)
C/C(=C/c1ccc(C(=O)O)cc1)c1ccc2c(c1)C(C)(C)CCC2(C)C | -3.41% (inactive)
NS(=O)(=O)c1cc2c(cc1Cl)NC=NS2(=O)=O | -6.64% (inactive) and 2.69% (inactive)
NC(N)=NC(=O)c1cnccn1 | 11.4% (inactive)
CCOC(=O)[C@@]1(CCCCCCOc2ccc(Cl)cc2)CO1 | 17.5% (inactive)
Cc1[nH]c(/C=C2\C(=O)Nc3ccccc32)c(C)c1CCC(=O)O | 7.07% (inactive)
CCOC(=O)C1=CCCC[C@H]1S(=O)(=O)Nc1ccc(F)cc1Cl | 18.7% (inactive)
CCCCC(=O)O[C@H]1CC[C@H]2[C@@H]3CCc4cc(O)ccc4[C@H]3CC[C@]12C | -58.1% (inactive)
Cc1occc(=O)c1O | -2.72% (inactive)
CC1CCCC(C)N1NC(=O)c1ccc(Cl)c(S(N)(=O)=O)c1 (centres undefined) | 15.9% (inactive)
CC(C)(C)c1nc(-c2cccc(NS(=O)(=O)c3c(F)cccc3F)c2F)c(-c2ccnc(N)n2)s1 | -88.1% (active)
C[C@]12CCC3c4ccc(O)cc4CCC3C1C[C@@H](O)[C@@H]2O (some centres undefined) | -4.22% (inactive)
O=C(N/N=C/c1ccccc1O)c1ccccc1O | -88% (active) and -86.5% (active)
CCN(CC)CCCC(C)Nc1nc(C)cc(Nc2ccc3nc(C)cc(N)c3c2)n1 (centres undefined) | -14.9% (inactive)
CC(=O)[C@H]1CCC2C3C[C@H](C)C4=CC(=O)CC[C@]4(C)C3[C@@H](O)C[C@@]21C (some centres undefined) | -2.39% (inactive)

Reference: PubChem BioAssay AID1259421 (Broad Institute, 2018)
